The whole screen tested about 360,000 compounds, of which about 3,000 (0.83%) were called active. Cut-off read from the data, not from the text of the source: active = inhibition above about 50%; inactive = the rest. Shown is part of a subset that was picked to be rich in actives.
The compounds below were run against DNA (cytosine-5)-methyltransferase 1 (Homo sapiens) (UniProt P26358) (assay: human DNMT1 methyltransferase inhibitors, primary screen, biochemical, molecular beacon, fluorescence, HinP1I cleavage, uHTS (AID 588458)). Conditions: at 10 µM, stronger effect = higher value.
Sequence of DNA (cytosine-5)-methyltransferase 1 (Homo sapiens) (P26358 504-1616 limits assumed): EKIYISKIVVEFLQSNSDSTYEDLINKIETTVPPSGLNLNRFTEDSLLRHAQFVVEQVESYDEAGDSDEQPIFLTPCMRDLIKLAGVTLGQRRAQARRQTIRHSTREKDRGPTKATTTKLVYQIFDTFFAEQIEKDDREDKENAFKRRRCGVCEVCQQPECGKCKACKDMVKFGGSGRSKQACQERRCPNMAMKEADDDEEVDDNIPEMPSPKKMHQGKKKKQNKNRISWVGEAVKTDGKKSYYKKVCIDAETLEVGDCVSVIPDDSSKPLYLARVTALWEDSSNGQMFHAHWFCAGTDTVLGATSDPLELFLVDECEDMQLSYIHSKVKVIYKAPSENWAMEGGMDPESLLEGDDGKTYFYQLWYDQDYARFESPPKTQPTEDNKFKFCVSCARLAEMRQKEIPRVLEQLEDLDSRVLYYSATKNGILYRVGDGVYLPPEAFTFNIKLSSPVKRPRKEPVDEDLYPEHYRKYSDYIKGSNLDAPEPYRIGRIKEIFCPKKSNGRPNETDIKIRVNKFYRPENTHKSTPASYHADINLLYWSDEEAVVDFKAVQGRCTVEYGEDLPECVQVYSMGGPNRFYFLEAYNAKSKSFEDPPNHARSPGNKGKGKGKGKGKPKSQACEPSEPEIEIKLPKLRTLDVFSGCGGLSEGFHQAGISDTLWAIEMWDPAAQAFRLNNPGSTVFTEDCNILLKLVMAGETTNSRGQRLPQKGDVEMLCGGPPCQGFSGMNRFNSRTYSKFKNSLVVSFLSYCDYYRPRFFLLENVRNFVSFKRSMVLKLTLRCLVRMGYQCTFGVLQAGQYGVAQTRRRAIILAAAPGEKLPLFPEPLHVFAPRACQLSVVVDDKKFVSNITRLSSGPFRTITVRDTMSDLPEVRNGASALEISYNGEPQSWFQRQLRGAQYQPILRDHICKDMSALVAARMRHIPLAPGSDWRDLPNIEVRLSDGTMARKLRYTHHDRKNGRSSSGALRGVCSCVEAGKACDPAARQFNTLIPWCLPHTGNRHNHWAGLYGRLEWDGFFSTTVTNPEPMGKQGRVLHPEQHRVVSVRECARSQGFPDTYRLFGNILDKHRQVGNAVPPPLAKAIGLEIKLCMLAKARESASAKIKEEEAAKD

Inhibition (reported as % activation of signal), inactive:
CC(C)(C)NC(=O)C(c1ccncc1)N(C(=O)CNC(=O)c1ccco1)c1ccc2c(c1)OCO2 (stereo not drawn) -1.68%, C=CCn1c(=NC(=O)c2cccs2)sc2cc(NC(C)=O)ccc21 27%, O=C(Nc1ccnn1C1CCN(Cc2cccc(OCCO)c2)CC1)C1CCCC1 -0.78%, O=C(CN1CCN(S(=O)(=O)c2cccc(Cl)c2)CC1)N1CCCCC1 -1.19%, COc1cc(/C=N/N=C(\N)c2nonc2N)cc(OC)c1OC -0.45%, Cc1ccc(NC(=O)c2cnc(SCC(=O)NCC3CCCO3)n(C)c2=O)cc1 (stereo not drawn) -0.68%, COc1cccc(-n2c(N)cc(=O)nc2SCC(=O)Nc2cc(C)on2)c1 0.03%, CCOc1cc(/C=C/C(=O)OCC(=O)NCCN2C(=O)CSC2=O)ccc1OCC(C)C 8.03%, Oc1c(C(c2cccs2)N2CCN(c3ccc(F)cc3)CC2)sc2ncnn12 (stereo not drawn) 5.11%, Cc1ccc2nc(-c3ccco3)c(Cc3cccc(Cl)c3)n2c1 -0.88%, COc1cccc(NC(=O)c2ccc3c(SCC(=O)O)c4c(nc3c2)CCCC4)c1 9.48%, CC1(C)C2CC=C(/C=N/NC(=O)c3ccc(Cl)cc3)C1C2 (stereo not drawn) 2.7%, CCCNC(=O)C(=O)Nc1cc2c3c(c1)CCC(=O)N3CCC2 -0.17%, O=C(COC(=O)Cn1cnc2ccccc21)Nc1cccc2c1C(=O)c1ccccc1C2=O 27.5%, CCOC(=O)c1ccn(S(=O)(=O)c2ccc(C)cc2)c1-c1ccccc1 0.08%, CC(Oc1ccc(Cl)cc1Cl)C(=O)/C=C/N(C)C (stereo not drawn) 1.08%, Cc1ccn2c(=O)nc(SCC(=O)NCc3ccc(F)cc3)nc2c1 -6.32%, COc1ccc(Cn2cccc(NC(=O)Nc3ccc(C#N)cc3)c2=O)cc1 3.12%, COc1ccc(Cl)cc1S(=O)(=O)Nc1cccc(C(=O)O)c1 -3.3%, CCOC(=O)C1CCCN(C(=O)c2ccc(C)c(F)c2)CC1 (stereo not drawn) 1.76%, CC(=O)N/C(=N/c1nc(C)cc(C)n1)Nc1ccc(F)cc1F 0.05%, O=C(NNS(=O)(=O)c1ccccc1C(F)(F)F)c1cc2ncc(C(F)(F)F)cc2s1 5.47%, Cc1ccc(C)n1-c1ccncc1 -0.41%, O=C(NNC(=O)c1ccc(Cl)nc1)c1ccc(Br)cc1 5.15%, CCc1c(C)c2c(C)[nH]nc2oc1=O -3.15%, CCOC(=O)C1CCCN(C(=O)c2ccc(N(C)C)cc2)CC1 (stereo not drawn) -7.05%, CC(NC(=S)NC1CCCCC1)C(c1ccccc1)N1CCOCC1 (stereo not drawn) 1.12%, NC(CSC1(c2ccccc2)c2ccccc2-c2ccccc21)C(=O)O (stereo not drawn) 38.3%, Cc1ccc(S(=O)(=O)CCC(=O)OCC(=O)NCCc2ccc(S(N)(=O)=O)cc2)cc1 -1.16%, O=S(=O)(Nc1nccs1)c1ccc2c(c1)OCCO2 0.9%, CCN(CC)S(=O)(=O)c1ccc(N2CC(C(=O)NCc3cccnc3)CC2=O)cc1 (stereo not drawn) 2.78%, Cc1ccc2[nH]c(=O)c(CN3CCCCC3)c(-c3ccccc3)c2c1 -7.9%, COc1ccc(NC(=O)CN(C)C(=O)/C=C/c2cn(Cc3ccccc3)nc2-c2cccnc2)cc1 2.58%, CC1=C(C(=O)N2CCOCC2)CC(CC(=O)NCc2cccs2)C(=O)N1CCCN1CCCC1=O (stereo not drawn) 6.83%, COC(=O)c1ccc(C(=O)NC2CC(C)(C)Cc3c2cnn3-c2ccc(F)cc2)nc1 (stereo not drawn) -1.04%, O=c1[nH]c(SCc2cccc(F)c2)nc2ccccc12 -0.9%, O=C(Nc1ccc(N2CCN(C(=O)C3CC3)CC2)cc1)c1cccs1 -1.58%, CN1CCN(C(=O)c2ccccc2NC(=O)COc2ccccc2Cl)CC1 0.74%, Cc1c(-c2ccccc2)n[nH]c1C(=O)N=Nc1c(O)[nH]c2ccccc12 47.8%, CO/N=C/c1ccc(N2CCN(C(=O)c3cccc(Cl)c3)CC2)c([N+](=O)[O-])c1 -5.17%, CCc1nc(SCC(=O)Nc2ccccc2OC)n[nH]1 0.12%, CCCn1nnnc1NCc1ccc(CC)cc1 0.45%, CC(C)C(=O)Nc1ccc2c(c1)oc1ccccc12 -5.97%, CCCCC(=O)N/N=C(\C)CC(=O)Nc1cc(Cl)ccc1OC 2.33%, COCCNC(=O)CCCn1c(=O)c2ccccc2n(Cc2cccc([N+](=O)[O-])c2)c1=O -1.32%, CCOC(=O)C/C(C)=N\Nc1ccc([N+](=O)[O-])cc1[N+](=O)[O-] 8.42%, C[C@@H]1CN([C@H](C)CO)C(=O)CCCn2cc(nn2)CO[C@H]1CN(C)S(C)(=O)=O 2.33%, O=C(NC(Cc1ccccc1)C(=O)O)/C(=C\c1ccccc1)NC(=O)c1ccco1 (stereo not drawn) -3.34%, COCCNC(=O)C1(C)CCCN(Cc2cccc(F)c2)C1 (stereo not drawn) -1.11%, O=c1[nH][nH]c(C(F)(F)F)c1C=NCc1ccccc1Cl -3.13%, N#Cc1ccccc1NC(=O)c1ccc2c(c1)OCO2 2.15%, O=C1CC(Cc2ccc(Cl)cc2)C(=O)N1c1cc(Cl)ccn1 (stereo not drawn) 1.99%, NC(=S)NN=Cc1ccc(OC(=O)COc2cc(Cl)c(Cl)cc2Cl)cn1 -3.17%, C/C(=N/N1CCN(Cc2cccc3ccccc23)CC1)c1cccnc1 -1.56%, Nc1nc2c(ncn2[C@@H]2O[C@H](CNS(=O)(=O)N3CCc4ccccc4C3)[C@@H](O)[C@H]2O)c(=O)[nH]1 0.15%, CCc1ccc(OC2(C)CCN(CCOc3ccc(C)cc3)C2)cc1 (stereo not drawn) 1.94%, COc1cc(C)c(C(C)C)cc1S(=O)(=O)n1ccnc1 27.6%, CCc1ccccc1NC(=O)CN(C)C(=O)c1cc(C2CC2)nn1-c1ccccc1 -2.35%, O=C(NCCN1C(=O)S/C(=C\c2cccnc2)C1=O)c1cccc(OC(F)F)c1 -3.23%, COc1cc(NC(=S)NNC(=O)CC(C)C)c(OC)cc1Cl -0.35%, C[C@H]1CN([C@@H](C)CO)C(=O)CCCn2cc(nn2)CO[C@@H]1CN(C)S(=O)(=O)c1ccccc1C#N 8.79%, CCOC(=O)C1=CCC(c2ccc(F)cc2)N(S(=O)(=O)c2ccc(C)cc2)C1 (stereo not drawn) 6.68%, N#Cc1c(C(F)(F)F)cc(-c2cccs2)nc1N1CCCCC1 -1.64%, Cc1ccc(C)c(C(O)c2ncc(-c3cccc4ccccc34)[nH]2)c1 (stereo not drawn) -0.1%, CC(=O)Nc1ccc(NC(=O)C2CCCN2S(=O)(=O)c2cccc(C(F)(F)F)c2)cc1 (stereo not drawn) -0.75%, O=C(COC(=O)Cc1ccc(Cl)cc1Cl)NCc1ccco1 -2.23%, CCC(=O)Nc1cccc(C2=NOC3(C2)C[C@@H](C(N)=O)N(C(=O)c2cc([N+](=O)[O-])cc([N+](=O)[O-])c2C)C3)c1 (stereo partly drawn) 4.19%, O=C(CC1C(=O)NCCN1Cc1ccc(-c2ccccc2)cc1)NCc1ccncc1 (stereo not drawn) -12.2%, Cc1ccc(C(=O)O)cc1-c1ccc(/C=C2\SC(=O)N(CC(=O)Nc3ccc4c(c3)OCO4)C2=O)o1 12.5%, Cc1cc(C)c(-c2csc(NC(=O)CCCc3nc4ccccc4c(=O)[nH]3)n2)c(C)c1 -5%, COc1ccccc1CNS(=O)(=O)c1c(C)[nH]c(C)c1C(=O)N1CCCCC1 2.18%, CC1CCN(C(=O)C2CCN(S(=O)(=O)N3CCC4(CC3)OCCO4)CC2)CC1 1.13%, O=C(c1cc(-c2ccco2)nc2ccccc12)N(Cc1nnc(-c2ccc(Cl)cc2)o1)C1CC1 13.4%, Cc1cn([C@H]2C[C@H](O)[C@@H](/C=C/C(=O)NCCCc3ccccc3)O2)c(=O)[nH]c1=O 1%, CC(C)(C)NC(=O)CSc1nnc(NC(=O)CCc2ccccc2)s1 -0.32%, CN(C)/C=C(/C(=O)c1ccccc1)S(=O)(=O)c1ccc(Cl)cc1 -1.72%

Inhibition (reported as % activation of signal), active:
CN(C)/C=C(/C(=O)c1ccc(Cl)cc1)S(=O)(=O)c1ccccc1 70%, COc1ccc(C(=O)/C=C/c2ccc(-c3ccccc3)cc2)cc1CSCC(=O)O 56%, CCOC(=O)N1CC=C2C(C#N)=C(N)C(C#N)(C#N)[C@H](c3cccs3)[C@H]2C1 70.4%, COc1ccc(C(=O)OCC(=O)Nc2cccc(C(C)=O)c2)cc1OC 70.9%, CCC(C)Cn1c(O)cc2nn(-c3nc4ccccc4s3)c(=O)c-2c1C (stereo not drawn) 52.2%, CCN1CCN(Cc2nc3c(c(=O)n(C)c(=O)n3C)n2CC(=O)c2ccccc2)CC1 75.4%, O=C1CSC(=S)N1/N=C/c1ccc(O)c([N+](=O)[O-])c1 76.8%, C=CC[C@@H](CC(=O)N[C@H](CO)Cc1ccccc1)C(=O)N[C@@H](COC(=O)[C@@H](CC=C)Cc1ccc(F)cc1)Cc1c[nH]c2ccccc12 63.8%, CCOc1cc(NC(=O)c2ccco2)c(OCC)cc1NC(=O)COc1ccccc1 67.3%, Cc1ccc(NC(=O)c2cc(-c3ccc(C)o3)nc3ccccc23)nc1 76.5%, O=C(Nc1nc(-c2ccco2)c(-c2ccco2)s1)c1ccco1 80.6%, COc1ccc(CC(=O)Nc2ccc(-c3nnc(-c4ccccc4)o3)cc2)cc1 63.9%, CC1CN(C(=O)c2ccccc2NS(=O)(=O)c2cccc([N+](=O)[O-])c2)CC(C)O1 (stereo not drawn) 65.4%, Cc1cc(O)c(C(=O)/C=C/c2c(F)c(F)c(F)c(F)c2F)c(=O)o1 59.4%, CC(C)c1ccc(Nc2nnc(SCC(=O)c3nnc(-c4ccccc4)o3)s2)cc1 79.2%, Oc1c(C(c2ccco2)N2CCC3(CC2)OCCO3)sc2ncnn12 (stereo not drawn) 84.4%, Clc1ccccc1CSc1nnc(-c2ccco2)c(-c2ccco2)n1 92.8%
